Test results published in PubChem BioAssay (NCI).
The panel holds about 83,000 compounds, 20% with a hit somewhere; the sample as a whole holds those more often.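 Values shown are percent growth following 48 h exposure of cells in 96-well plates to a single concentration of compound; below 10 was considered active.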 The source made the active and inactive calls.

Columns and labels:
Assay in all cases: NCI-60 one-dose screen, 48 h (100 = growth as untreated, 0 = no growth, -100 = all killed)
Conditions in all cases: 10 µM unless noted
HCT-15 colon = test system: HCT-15 colon
HT29 colon = test system: HT29 colon
SNB-75 CNS = test system: SNB-75 CNS
SNB-19 CNS = test system: SNB-19 CNS
U251 CNS = test system: U251 CNS
PC-3 prostate = test system: PC-3 prostate
SK-MEL-5 melanoma = test system: SK-MEL-5 melanoma
UACC-62 melanoma = test system: UACC-62 melanoma
LOX IMVI melanoma = test system: LOX IMVI melanoma
SK-MEL-28 melanoma = test system: SK-MEL-28 melanoma
EKVX NSCLC = test system: EKVX NSCLC
SN12C renal = test system: SN12C renal
UO-31 renal = test system: UO-31 renal
TK-10 renal = test system: TK-10 renal
ACHN renal = test system: ACHN renal
A498 renal = test system: A498 renal
CCRF-CEM leukemia = test system: CCRF-CEM leukemia
MOLT-4 leukemia = test system: MOLT-4 leukemia

Measured: growth

COc1ccc([C@@H]2[C@@H](Oc3ccccc3)C(=O)N2c2cc(OC)c(OC)c(OC)c2)cc1F
inactive: HCT-15 colon 12.7% | SNB-75 CNS 61.4% | SNB-19 CNS 19.9% | PC-3 prostate 20.7% | LOX IMVI melanoma 14% | SK-MEL-28 melanoma 48.9% | EKVX NSCLC 34.6% | SN12C renal 24.6% | UO-31 renal 24.4% | TK-10 renal 44.7% | ACHN renal 21.5%
active: HT29 colon -6.94% | U251 CNS 4.18% | SK-MEL-5 melanoma -15.1% | UACC-62 melanoma 0.0629% | A498 renal -9.03% | CCRF-CEM leukemia 8.73% | MOLT-4 leukemia 6.79%

COc1ccc(/C(=C\c2cc(OC)c(OC)c(OC)c2)C(=O)N2CCN(c3ccccc3)CC2)cc1O
inactive: HCT-15 colon 97.2% | HT29 colon 101% | SNB-75 CNS 77.4% | SNB-19 CNS 97.6% | U251 CNS 96.3% | PC-3 prostate 84.4% | SK-MEL-5 melanoma 97.1% | UACC-62 melanoma 88.4% | LOX IMVI melanoma 94% | SK-MEL-28 melanoma 105% | EKVX NSCLC 94.7% | SN12C renal 93.8% | UO-31 renal 69.7% | TK-10 renal 103% | ACHN renal 98.3% | A498 renal 94% | CCRF-CEM leukemia 85.5% | MOLT-4 leukemia 91.3%

COc1ccc(C(=O)c2cc(C)c(OC)c(C)c2)cc1OC(=O)CCl
active: U251 CNS 6.71% | SK-MEL-5 melanoma -18.4% | CCRF-CEM leukemia 8.68% | MOLT-4 leukemia 5.7%
inactive: HCT-15 colon 13.1% | HT29 colon 13.3% | SNB-75 CNS 69.8% | SNB-19 CNS 30.8% | PC-3 prostate 25.9% | UACC-62 melanoma 41.8% | LOX IMVI melanoma 18.9% | SK-MEL-28 melanoma 57.5% | EKVX NSCLC 44.9% | SN12C renal 31.4% | UO-31 renal 45.8% | TK-10 renal 62.6% | ACHN renal 21.4% | A498 renal 44.1%

CCOc1ccc([C@@H]2[C@@H](Oc3ccccc3)C(=O)N2c2cc(OC)c(OC)c(OC)c2)cc1
active: HT29 colon 5.82% | SK-MEL-5 melanoma -18.7% | A498 renal -9.61% | CCRF-CEM leukemia 7.6% | MOLT-4 leukemia 5.59%
inactive: HCT-15 colon 10.8% | SNB-75 CNS 65.6% | SNB-19 CNS 35.4% | U251 CNS 21.7% | PC-3 prostate 25.6% | UACC-62 melanoma 26% | LOX IMVI melanoma 26.7% | SK-MEL-28 melanoma 64.8% | EKVX NSCLC 43.5% | SN12C renal 31.4% | UO-31 renal 35.3% | TK-10 renal 48.1% | ACHN renal 25.3%

Fc1cc(-c2nnc3sc(-c4ccc(Cl)cc4)nn23)c(Cl)cc1Cl
active: CCRF-CEM leukemia -75.3%
inactive: HCT-15 colon 96.5% | HT29 colon 90.6% | SNB-75 CNS 75.5% | SNB-19 CNS 96.6% | U251 CNS 91.7% | PC-3 prostate 102% | SK-MEL-5 melanoma 85.6% | UACC-62 melanoma 90.4% | LOX IMVI melanoma 91.7% | SK-MEL-28 melanoma 84.4% | EKVX NSCLC 96.2% | SN12C renal 103% | UO-31 renal 78.1% | TK-10 renal 99.9% | ACHN renal 101% | A498 renal 97.8% | MOLT-4 leukemia 60.6%

CCCCN(CCCC)CCCN=c1nc2c(c(N)n1-c1ccccc1)c(=S)n(-c1ccccc1)c(=S)n2-c1ccccc1
active: HCT-15 colon -73.3% | HT29 colon -63.3% | SNB-75 CNS -94.2% | SNB-19 CNS -87.4% | U251 CNS -100% | PC-3 prostate -70.8% | SK-MEL-5 melanoma -100% | UACC-62 melanoma -99.4% | LOX IMVI melanoma -89.7% | SK-MEL-28 melanoma -100% | EKVX NSCLC -74.2% | SN12C renal -99.2% | UO-31 renal -80.9% | TK-10 renal -89.6% | ACHN renal -95.8% | A498 renal -100% | CCRF-CEM leukemia -78.4% | MOLT-4 leukemia -55.8%

Cc1cc(O)ccc1C1=NN(c2ccc(S(N)(=O)=O)cc2)C(=O)CC1
inactive: HCT-15 colon 35.2% | HT29 colon 11.2% | SNB-75 CNS 63% | SNB-19 CNS 82.3% | U251 CNS 53% | PC-3 prostate 50.7% | SK-MEL-5 melanoma 25.2% | UACC-62 melanoma 27.2% | LOX IMVI melanoma 63% | SK-MEL-28 melanoma 58% | EKVX NSCLC 52.6% | SN12C renal 70.7% | UO-31 renal 65.4% | TK-10 renal 114% | ACHN renal 77.6% | CCRF-CEM leukemia 46.2%
